# Compound activity as filed in PubChem BioAssay.
# Pf growth 96h: P. falciparum growth inhibition at 96 hour, primary screen for plastid delayed-death inhibitors. 320,000 compounds, 6.9% hits. P. falciparum luciferase reporter growth, 96 h. AID 504834. Potency, µM (highest dose often 28.7 µM), actives largely listed as inhibitors
#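 Two parasite generations (96 h, 37 C, 5% CO2) of compound exposure in infected erythrocytes (0.05% parasitemia, 2% hematocrit). Luciferase-reporter P. falciparum; decreased luminescence indicates inhibited growth, aimed at apicoplast-acting delayed death.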
# Pf growth 48h: inhibits P. falciparum growth in the first generation, 48 h. Potency, µM (doses to about 28.7 µM), usual class: inhibitors. 310,000 compounds, 5.9% hits. P. falciparum luciferase growth in erythrocytes, 48 h
#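 In quantitative HTS format, infected erythrocytes bearing luciferase-reporter parasites were treated for a single generation at 37 C. Luminescence after adding detection reagent served as the growth measure.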
# CHX counter: affects cycloheximide protein synthesis inhibition readout, counter-screen | 300,000 compounds, 12% hits | cell reporter, cycloheximide protein synthesis inhibition counterscreen | max response, %; in the data active means max response mostly above about 13%, no sharp cut-off; inactive means mostly below about 14%; further: read at 38.3 µM for the half of the compounds with a filed dose
# Shiga inhibitor: Shiga toxin inhibition | 290,000 compounds, 9.2% hits | inhibition, % at 38.7 µM | Vero cells, Shiga toxin protein synthesis inhibition reporter; in the data active means inhibition mostly above about 28%, no sharp cut-off; inactive means mostly below about 43%
# Hits are given with their value; 0 = inactive; ? = inconclusive; - = not tested or not shown; [ ] = dose if it differs, or a comment. Sampled rows, rich in hits. Any-hit rate of the full collection: about 21%. Unless noted, the call rests on the fitted dose curve; in most records, active means well fitted inhibition curve with a large enough effect; inconclusive means small, poorly fitted or top-dose-only effect, or another doubt; inactive means no such curve, though single readings can be large or run the other way.
SMILES,Pf growth 96h,Pf growth 48h,CHX counter,Shiga inhibitor
Cn1cc(CN2CCCC(C(=O)Nc3ccc(-c4cccc(F)c4)cc3)C2)cn1 (stereo not drawn),0,?,0,0
Cc1ccn2c(CNCC3COCCO3)c(C(=O)N3CCCCCC3)nc2c1 (stereo not drawn),0,0,0,0
C=CCOC(=O)C1=C(C)NC(SCC)=C(C#N)C1c1ccc(Cl)cc1 (stereo not drawn),10.4µM,?,0,0
COCCn1c(SCC(=O)NC2CCCC2)nc2c(c1=O)SCC2,0,0,0,0
CS(=O)(=O)Nc1ccc(C(=O)Nc2ccc(S(=O)(=O)N3CCCC3)cc2)cc1,0,?,0,0
COCCn1c(SCC(=O)Nc2cccc(S(N)(=O)=O)c2)nc2ccccc21,?,-,0,0
CCn1c(SCC(=O)NNC(=O)c2ccccc2)nnc1-c1ccncc1,?,0,0,0
Cc1ccc(OCC(=O)NNC(=O)CCc2ccccc2)c(Br)c1,0,0,0,0
CCCCCCCCCn1ccc(=N)cc1,?,0.17µM,0,0
CCN(CC(=O)Nc1c(F)cccc1F)C(=O)c1ccc(S(=O)(=O)N2CCC(C)CC2)cc1,0,?,-,-
COc1ccc(CN(Cc2cccnc2)C(=S)NCCc2ccccc2)cc1OC,15µM,?,0,0
CC(C)c1ccc(C(=O)N/N=C/c2cccc(Cl)c2Cl)cc1,0,0,0,0
CCCN1CCc2c(sc(NC(=S)NC(=O)c3ccccc3)c2C#N)C1,0,?,38,43
COc1cc(C(C(=O)NCc2ccccc2)N(Cc2ccco2)C(=O)c2cnccn2)cc(OC)c1OC (stereo not drawn),0,9.3µM,0,0
CCOc1ccc(C(=O)COC(=O)CNC(=O)C2CCCCC2)cc1,0,0,-,-
COc1ccc(C(=O)Cn2nnc(-c3ccccc3NC(=O)c3ccco3)n2)cc1,0,8.3µM,0,0
O=C(Nc1ccc(OC(F)(F)F)cc1)c1ccc(S(=O)(=O)N2CCOCC2)o1,?,0,0,0
COc1ccc(Nc2ncnc3ccccc23)cc1,-,0,30,71
Cc1ccc(Cl)cc1NC(=S)N1CCC(c2ccccc2)C1 (stereo not drawn),?,11.7µM,26.2,0
CC(C)(C)OC(=O)NCCCCCc1cn([C@@H](CO)C(=O)NCCCCCCCCCCC(=O)N2CCN(C(=O)OC(C)(C)C)CC2)nn1,2.9µM,1.2µM,-,-
COC(=O)c1ccc(NC(=O)C(=O)c2c[nH]c3ccccc23)cc1,0,0,0,0
CCc1cccc(NC(=O)C2CCCN(S(=O)(=O)c3cccnc3)C2)c1 (stereo not drawn),?,?,0,0
CC(Nc1nc(-c2cccnc2)nc2ccccc12)c1ccc(F)cc1 (stereo not drawn),6.6µM,4.7µM,0,0
CC(C)(C)c1ccc(NC(=S)NCc2cccs2)cc1,?,-,22.8,0
Cc1cc(C)c(S(=O)(=O)c2cccc(C(F)(F)F)c2)c(=O)[nH]1,0,?,0,0
SMILES,Pf growth 96h,Pf growth 48h,CHX counter,Shiga inhibitor
c1ccc(C2=Nn3c(nnc3-c3cccs3)SC2)cc1,0,0,0,0
Cc1ccc([N+](=O)[O-])cc1NC(=O)Nc1cccc(F)c1,?,7.38µM,0,0
Fc1ccc(-c2nnc(SCc3cccnc3)o2)cc1,0,0,26,66
CCN(CC)CCOc1ccc(Cc2ccccc2)cc1,0,?,-,-
Cn1cnnc1SCC(=O)Nc1ccc(Oc2ccccc2)cc1,0,0,0,0
CCC(C)C(NC(=O)OC(C)(C)C)C(=O)NC1COC2CC(n3cc(C)c(=O)[nH]c3=O)OC12 (stereo not drawn),-,-,0,0
COc1ccccc1OCCNC(=O)c1cc(F)c(F)cc1Cl,?,0,30,25
COc1ccc(/C=C/C(=O)Nc2ccc3c(c2)CCC3)cc1OC,0,0,0,0
CCc1ccc2[nH]c(=O)c(C(c3nnnn3CC3CCCO3)N3CCCc4ccccc43)cc2c1 (stereo not drawn),?,12µM,0,0
O=C(CSc1nnnn1-c1ccccc1)N1N=CCC1c1ccccc1 (stereo not drawn),0,0,0,0
CC(C)Sc1nc2ccccc2n2cnnc12,?,0,0,0
O=C(Nc1ccccc1C(=O)NCc1ccco1)c1ccccc1,0,0,0,0
O=C(Nc1ccccc1)c1ccc(NCCc2ccccc2)c([N+](=O)[O-])c1,?,?,0,0
COc1ccc(OCC(=O)Nc2ccc3oc(=O)ccc3c2)cc1,0,?,0,0
O=C(NC(=S)Nc1cnc2ccccc2c1)c1ccccc1,0,0,47,63
CCOC(=O)N1CCc2c(sc(NC(=O)Cc3ccccc3)c2C(=O)c2ccc(OC)cc2)C1,?,5.2µM,0,0
Clc1ncnc2scc(-c3ccc(Br)cc3)c12,0.33µM,0.83µM,0,0
CCOC(=O)c1cc(CC)sc1NC(=O)CN1CCN(C(=O)c2ccco2)CC1,0,?,0,0
